# From PubChem BioAssay (NCI)
# About 83,000 compounds went through this panel and 20% of them were active in at least one assay; those are over-represented in the sample as a whole.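 Note: values are percent growth. 100 is the growth of untreated cells, values between 100 and 0 indicate rising inhibition; between -100 and 0 indicates cell death.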 Unmarked numbers belong to inactive results. The source made the active and inactive calls. The calls were made as follows: active = growth percent below 10; inactive = the rest.
# Tested on: A498 renal
# Experiment: NCI-60 one-dose screen, 48 h (100 = growth as untreated, 0 = no growth, -100 = all killed)
# Details: 10 µM unless noted
row,Structure (SMILES),growth
1,CCCCNC(=O)NS(=O)(=O)c1ccc(N2N=C(c3ccc(C)cc3C)CC2c2ccc(N(C)C)cc2)cc1 (stereo not drawn),62.6%
2,O=C1Nc2ccccc2SC1c1ccccc1Cl (stereo not drawn),96.3%
3,O=C(Nc1ccc(N2CCCCC2)c(Cl)c1)c1ccc(Br)o1,102%
4,Nc1ccc(CCCCc2ccccc2)c(Cl)c1,73.2%
5,C[C@@H]1CC[C@@H]2[C@@H]1[C@H](OC(=O)c1ccc3ccccc3c1)[C@]1(C3CCCCC3)C[C@@H](OC(=O)CO)[C@@]2(C)O1,-85% (active)
6,COc1ccc(C(=O)/C=C/c2cc3c(c(OC)c2)OCC(=O)N3)cc1,94.3%
7,CO[C@H]1/C=C/O[C@@]2(C)Oc3c(C)c(O)c4c(c3C2=O)C(=O)C(/C=N/N(c2ccccc2)c2ccccc2)=C(NC(=O)/C(C)=C\C=C\[C@H](C)[C@H](O)[C@@H](C)[C@@H](O)[C@@H](C)[C@H](OC(C)=O)[C@@H]1C)C4=O,-5.29% (active)
8,COc1cc(NC(=O)c2cccc(-c3cc(=O)c4c(O)c(OC)c(OC)cc4o3)c2)cc(OC)c1OC,80.1%
9,NC(N)=N/N=C/CO,117%
10,CCOC(=O)c1sc2ccc(NCc3nc[nH]c3C)cc2c1NC(=O)c1cc(OC)c(OC)c(OC)c1,101%
11,CCCCCCCSc1ccc(C(=O)O)cc1,97.5%
12,COc1cc2oc(-c3cccc(C(=O)Nc4ccc(C)cc4)c3)cc(=O)c2c(OC)c1OC,6.03% (active)
13,Fc1ccc(Nc2nc3nonc3nc2Nc2ccc(F)cc2)cc1,-41.1% (active)
14,C[C@@H]1C(=O)N(C[C@H](Cc2ccccc2)N(Cc2ccccc2)Cc2ccccc2)[C@]1(Cc1ccccc1)C(=O)OC(C)(C)C,8.49% (active)
15,Cc1ccc(-n2nnc(C3=NCCc4c3[nH]c3ccc(Cl)cc43)c2C)cc1,66.5%
16,COc1ccc(OC)c(/C=C2\COc3ccc(O)c(O)c3C2=O)c1,107%
17,CCOc1ccc2nc(-c3cccc(OCC(=O)NC(C)C)c3)nc(Nc3ccc(-c4cn[nH]c4)cc3)c2c1,46.7%
18,CN(C)c1ccc(C#Cc2c(F)cccc2Cl)cc1,42.6%
19,Clc1ccc2[nH]c3c(NCCCN4CCOCC4)ncnc3c2c1,58.4%
20,Cc1nc(C)c(-c2nn3c(-c4cccc(F)c4)nnc3s2)s1,67.5%

row,Structure (SMILES),growth
1,CC1(C)N=C(N)N=C(N)N1c1ccc(Cl)c(Cl)c1,99.1%
2,CCOc1cccnc1/C=N/NC(N)=S,3.97% (active)
3,COc1cc2oc(-c3cccc(C(=O)Nc4ccc(C#N)cc4)c3)cc(=O)c2c(O)c1OC,86.7%
4,O=C1NCC(=O)N(Cc2ccco2)[C@H]1Cc1ccccc1,52.9%
5,O=C(Nc1ccccn1)[C@H](O)[C@@H](O)C(=O)N1CCOCC1,108%
6,CCOC(=O)Cc1csc2nc(-c3ccccc3)nn12,90.4%
7,CN(C)c1ccc(/C=C/c2c(F)cccc2F)cc1,77.2%
8,CCOc1cc(C2C(Cl)C(=O)N2n2cnnc2)ccc1O (stereo not drawn),101%
9,Nc1ccn(C2OC(F)(CO)C(O)C2F)c(=O)n1 (stereo not drawn),50.2%
10,CC(=O)C(C(C)=O)c1nc2sc3cc(Cl)ccc3n2c(=N)c1C#N,84.5%
11,O=C(CC1Sc2ccccc2NC1=O)NNc1ccc(F)cc1 (stereo not drawn),91.7%
12,CN(C)c1ccc2cc(-c3ccc(Cl)c(Cl)c3)c(N)nc2c1,40.9%
13,Nc1c(C(=O)Nc2ccccc2)sc2nc3c(cc12)CCCCCC3,-0.375% (active)
14,O=C(Nc1cccc2[nH]c(C(F)(F)F)nc12)c1cc(Cl)ccc1Cl,-7.02% (active)
15,NC(=S)N/N=C/C(=O)O,80.3%
16,COc1cc(/C=C2\C=C(c3ccccc3)N(CCc3ccccc3)C2=O)cc(OC)c1OC,34.2%
17,C(=C\c1nc2ccccc2[nH]1)/c1nc2ccccc2[nH]1,83.7%
18,CCC(=O)OC1=C(C)SC2=NC(c3ccc(Cl)c(Cl)c3)=CC(c3cc(OC)c(OC)c(OC)c3)N21 (stereo not drawn),116%
19,C=C(Cl)COC(=O)C(C)(C)O,94.1%

# Tested on: CCRF-CEM leukemia
# Experiment: as above
# Details: 10 µM unless noted
row,Structure (SMILES),growth
1,CCCCNC(=O)NS(=O)(=O)c1ccc(N2N=C(c3ccc(C)cc3C)CC2c2ccc(N(C)C)cc2)cc1 (stereo not drawn),43.3%
2,O=C1Nc2ccccc2SC1c1ccccc1Cl (stereo not drawn),83.9%
3,Nc1ccc(CCCCc2ccccc2)c(Cl)c1,60.1%
4,C[C@@H]1CC[C@@H]2[C@@H]1[C@H](OC(=O)c1ccc3ccccc3c1)[C@]1(C3CCCCC3)C[C@@H](OC(=O)CO)[C@@]2(C)O1,48.3%
5,COc1ccc(C(=O)/C=C/c2cc3c(c(OC)c2)OCC(=O)N3)cc1,7.77% (active)
6,CO[C@H]1/C=C/O[C@@]2(C)Oc3c(C)c(O)c4c(c3C2=O)C(=O)C(/C=N/N(c2ccccc2)c2ccccc2)=C(NC(=O)/C(C)=C\C=C\[C@H](C)[C@H](O)[C@@H](C)[C@@H](O)[C@@H](C)[C@H](OC(C)=O)[C@@H]1C)C4=O,1.62% (active)
7,NC(N)=N/N=C/CO,93.8%
8,CCOC(=O)c1sc2ccc(NCc3nc[nH]c3C)cc2c1NC(=O)c1cc(OC)c(OC)c(OC)c1,52.2%
9,CCCCCCCSc1ccc(C(=O)O)cc1,91.5%
10,COc1cc2oc(-c3cccc(C(=O)Nc4ccc(C)cc4)c3)cc(=O)c2c(OC)c1OC,34.7%
11,Fc1ccc(Nc2nc3nonc3nc2Nc2ccc(F)cc2)cc1,17.1%
12,C[C@@H]1C(=O)N(C[C@H](Cc2ccccc2)N(Cc2ccccc2)Cc2ccccc2)[C@]1(Cc1ccccc1)C(=O)OC(C)(C)C,70%
13,Cc1ccc(-n2nnc(C3=NCCc4c3[nH]c3ccc(Cl)cc43)c2C)cc1,27.8%
14,COc1ccc(OC)c(/C=C2\COc3ccc(O)c(O)c3C2=O)c1,-0.701% (active)
15,CCOc1ccc2nc(-c3cccc(OCC(=O)NC(C)C)c3)nc(Nc3ccc(-c4cn[nH]c4)cc3)c2c1,20.4%
16,CN(C)c1ccc(C#Cc2c(F)cccc2Cl)cc1,88.6%
17,Cc1nc(C)c(-c2nn3c(-c4cccc(F)c4)nnc3s2)s1,90.4%

row,Structure (SMILES),growth
1,CC1(C)N=C(N)N=C(N)N1c1ccc(Cl)c(Cl)c1,32%
2,COc1cc2oc(-c3cccc(C(=O)Nc4ccc(C#N)cc4)c3)cc(=O)c2c(O)c1OC,88.5%
3,O=C1NCC(=O)N(Cc2ccco2)[C@H]1Cc1ccccc1,103%
4,O=C(Nc1ccccn1)[C@H](O)[C@@H](O)C(=O)N1CCOCC1,98.6%
5,CCOC(=O)Cc1csc2nc(-c3ccccc3)nn12,103%
6,CN(C)c1ccc(/C=C/c2c(F)cccc2F)cc1,101%
7,CCOc1cc(C2C(Cl)C(=O)N2n2cnnc2)ccc1O (stereo not drawn),93.6%
8,Nc1ccn(C2OC(F)(CO)C(O)C2F)c(=O)n1 (stereo not drawn),25%
9,CC(=O)C(C(C)=O)c1nc2sc3cc(Cl)ccc3n2c(=N)c1C#N,91.9%
10,O=C(CC1Sc2ccccc2NC1=O)NNc1ccc(F)cc1 (stereo not drawn),7.39% (active)
11,CN(C)c1ccc2cc(-c3ccc(Cl)c(Cl)c3)c(N)nc2c1,58%
12,Nc1c(C(=O)Nc2ccccc2)sc2nc3c(cc12)CCCCCC3,6.81% (active)
13,O=C(Nc1cccc2[nH]c(C(F)(F)F)nc12)c1cc(Cl)ccc1Cl,22.7%
14,NC(=S)N/N=C/C(=O)O,24.3%
15,COc1cc(/C=C2\C=C(c3ccccc3)N(CCc3ccccc3)C2=O)cc(OC)c1OC,100%
16,CCC(=O)OC1=C(C)SC2=NC(c3ccc(Cl)c(Cl)c3)=CC(c3cc(OC)c(OC)c(OC)c3)N21 (stereo not drawn),90.7%
17,C=C(Cl)COC(=O)C(C)(C)O,92.6%
